The list is not random: actives were taken first. Their share in the collection is about 3.5%.
MITF primary: blocks human microphthalmia-associated transcription factor | O75030 | AlphaScreen MITF homodimerization, bead proximity signal | inhibition, % at 2.6 µM | hit rate 0.91% among 650,000; in the data active means inhibition above about 50%
GPR151 ag: activators of human GPR151 | Q8TDV0 | PathHunter beta-arrestin GPR151 cells, luminescence | activation, % at 11.2 µM | hit rate 1% among 650,000 | AID 1508602; in the data active means activation above about 4.9%
FBW7 act: activators of human E3 ligase FBW7; Q969H0; AlphaScreen FBW7–phospho-cyclin E peptide binding, activator screen; normalized activity (activation), % at 26.1 µM; hit rate 0.13% among 650,000; in the data active means normalized activity above about 1.9%;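 further: purified mutant Fbw7 with reduced substrate affinity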
TEAD-YAP block: TEAD-YAP interaction inhibition; HEK-TIYL cells, TEAD-Gal4/YAP UAS-luciferase luminescence; inhibition, % at 9.12 µM; hit rate 1.4% among 640,000; AID 1259422; in the data active means inhibition above about 32%
GPR151 conf act: human GPR151 activation, confirmation screen; GPR151 PathHunter beta-arrestin cells, luminescence, 90 min; % of EA-reagent control over plate median; shares compounds with GPR151 ag; 6,700 tested, under 10 active; AID 1508609; activation, % at 11.2 µM;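 active means mean percent activation across replicates above the confirmation screen cutoff of 4.91%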
GPR119 ag: GPR119 activation, counter-screen for GPR151 activators; shares compounds with GPR151 ag; GPR119 PathHunter beta-arrestin cells, luminescence, 90 min; 0 = compound-well median, 100 = enzyme-acceptor control; activation, % at 11.2 µM; AID 1508611; hit rate 0.3% among 6,700;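 active means mean percent activation in the counterscreen above 29.09%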;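 further: counterscreen on off-target GPR119 to flag nonselective hits from the GPR151 activator screen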
Target sequence (Q8TDV5 whole entry, looked up): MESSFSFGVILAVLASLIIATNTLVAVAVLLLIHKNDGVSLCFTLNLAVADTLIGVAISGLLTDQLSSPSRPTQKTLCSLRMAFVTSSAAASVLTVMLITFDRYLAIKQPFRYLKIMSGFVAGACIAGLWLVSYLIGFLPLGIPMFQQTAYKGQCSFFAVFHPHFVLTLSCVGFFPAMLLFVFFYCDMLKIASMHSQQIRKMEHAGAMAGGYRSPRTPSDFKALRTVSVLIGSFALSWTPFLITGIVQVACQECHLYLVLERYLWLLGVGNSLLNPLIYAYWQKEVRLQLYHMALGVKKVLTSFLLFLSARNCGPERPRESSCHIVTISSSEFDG
Numbers stand for hits; 0 = inactive; - = no result shown.

SMILES	MITF primary	GPR151 ag	FBW7 act	TEAD-YAP block	GPR151 conf act	GPR119 ag
O=C(c1ccccc1F)N1CCN(Cc2ccccc2)CC1	0	0	0	0	-	-
CSc1cccc(NC(=O)N2CCN(c3ccc(C)nn3)CC2)c1	0	5.6	0	0	0	0
CC1=NN(C(=O)NC(=O)c2ccccc2)C(C)(C)C1	0	0	0	0	-	-
Cc1cc(OCC(=O)Nc2ccc(-c3nc4cc(C(C)C)ccc4o3)cc2)cc(C)c1Cl	0	0	0	0	-	-
O=C(CC(O)(C(F)(F)F)C(F)(F)F)Nc1ccccc1Br	0	0	0	0	-	-
CC(CC(=O)N1CCN(c2ccc(F)cc2)CC1)c1ccccc1 (centres undefined)	0	11	0	0	0	0
COc1ccccc1C(=O)Nc1noc2ccccc12	0	0	0	0	-	-
Cc1cccc(C(=O)Nc2ccc(F)cc2F)c1[N+](=O)[O-]	0	11	0	0	0	0
COCc1c(C(=O)N/N=C(\C)c2cc(C)c(C)cc2C)nnn1-c1nonc1N	0	0	0	0	-	-
O=P1(NCCc2ccccc2)C=C(c2ccccc2)OC(c2ccccc2)=C1	0	0	0	0	-	-
COc1ccc(NC(=S)NCC(c2ccco2)N2CCCC2)cc1 (centres undefined)	0	0	0	0	-	-
Cc1ccc(CN2CCC(N(C)C(C)c3nccs3)CCC2=O)cc1 (centres undefined)	0	5.2	0	0	0	0
O=C(Cc1cn(-c2ccc(Cl)nn2)c2ccccc12)NCCOc1ccccc1	0	6.9	0	0	0	0
CCN(CC)CCN(CC)Cc1cc([N+](=O)[O-])ccc1Cl	0	0	0	0	-	-
CC(=O)CC(=O)NC(C)c1ccccc1 (centres undefined)	0	0	0	0	-	-
CCc1cc(OCCCNCCN2CCOCC2)ccc1Cl	0	0	0	0	-	-
c1nc(NCCc2ccc3c(c2)OCCO3)c2ccsc2n1	0	5.6	0	39	0	0
Cc1ccc(S(=O)(=O)NCCC(=O)N2CCC3(CC2)OCCO3)cc1	0	0	0	0	-	-
Cc1ccc(NC(=O)COc2ccccc2)c(N)c1	0	0	0	0	-	-
N/C(=N\OC(=O)CCCN1C(=O)c2ccccc2C1=O)c1ccccn1	0	5.3	0	0	0	0
Cc1ccc(Cl)cc1NC(=O)CC(O)(C(F)(F)F)C(F)(F)F	0	5.2	0	0	0	0
CCOC(=O)c1ccc(NC(=O)CN2C(=O)C3C4C=CC(C5CC45)C3C2=O)cc1 (centres undefined)	0	7.0	0	0	0	0
CC(NC(=O)CCSCCC(=O)NC(C)c1ccccc1)c1ccccc1 (centres undefined)	0	0	0	0	-	-
COC(=O)c1sc2ccccc2c1NC(=O)c1ccc(Oc2ccccc2)cc1	0	10.3	0	0	0	0
O=C(CSc1nc2cc(C(=O)NCC3CCCO3)ccc2c(=O)n1Cc1ccco1)NC1CCCCC1 (centres undefined)	0	5.2	0	0	0	0
SMILES	MITF primary	GPR151 ag	FBW7 act	TEAD-YAP block	GPR151 conf act	GPR119 ag
CC(=O)c1ccc(NC(=O)COc2cc(C)ccc2C(C)C)cc1	0	0	0	0	-	-
N#Cc1cc(N2CCN(c3ccc(F)cc3)CC2)c([N+](=O)[O-])cc1C#N	0	0	0	0	-	-
O=C(CCl)Nc1c(O)c2ccccc2[nH]c1=O	0	0	0	0	-	-
COc1ccccc1CNS(=O)(=O)c1ccc(F)cc1	0	0	0	0	-	-
COc1cccc2c(SCC(=O)N/N=C/c3ccc(O)cc3O)cc(C)nc12	0	0	0	0	-	-
CC(NC(=O)CSc1nc2ccccc2c(=O)n1CCCO)c1ccccc1 (centres undefined)	0	6.5	0	0	0	0
CCCC(=O)NC(c1ccc(OC)c(OC)c1)c1cc([N+](=O)[O-])c2cccnc2c1O (centres undefined)	0	0	0	0	-	-
COCCNC(=O)c1cccc(OC)c1OC	0	0	0	0	-	-
Cc1cc(N/N=C/c2cccc([N+](=O)[O-])c2)nc(-c2ccccc2)n1	0	5.0	0	0	0	0
COc1cc(Br)cc(/C=C2/NC(=O)N(c3ccccc3)C2=O)c1OC	0	0	0	0	-	-
Cc1ccc(OCc2ccc(C(=O)NNC(=S)NCC3CCCO3)o2)c([N+](=O)[O-])c1 (centres undefined)	0	5.8	0	0	0	0

Assay outcomes: PubChem, The Scripps Research Institute Molecular Screening Center
